# Screens: PubChem, Buhrlage Lab, Dana-Farber Cancer Institute and Novartis Institutes for BioMedical Research (Cambridge, Mass)
# USP28 inh – human USP28 deubiquitinase inhibition; 3% of 47,000 active; AID 1645857; Q96RU2; inhibition, % at 25 µM; purified USP28, Ub-rhodamine cleavage fluorescence, 30 min
# Target sequence (Q96RU2 whole entry, looked up): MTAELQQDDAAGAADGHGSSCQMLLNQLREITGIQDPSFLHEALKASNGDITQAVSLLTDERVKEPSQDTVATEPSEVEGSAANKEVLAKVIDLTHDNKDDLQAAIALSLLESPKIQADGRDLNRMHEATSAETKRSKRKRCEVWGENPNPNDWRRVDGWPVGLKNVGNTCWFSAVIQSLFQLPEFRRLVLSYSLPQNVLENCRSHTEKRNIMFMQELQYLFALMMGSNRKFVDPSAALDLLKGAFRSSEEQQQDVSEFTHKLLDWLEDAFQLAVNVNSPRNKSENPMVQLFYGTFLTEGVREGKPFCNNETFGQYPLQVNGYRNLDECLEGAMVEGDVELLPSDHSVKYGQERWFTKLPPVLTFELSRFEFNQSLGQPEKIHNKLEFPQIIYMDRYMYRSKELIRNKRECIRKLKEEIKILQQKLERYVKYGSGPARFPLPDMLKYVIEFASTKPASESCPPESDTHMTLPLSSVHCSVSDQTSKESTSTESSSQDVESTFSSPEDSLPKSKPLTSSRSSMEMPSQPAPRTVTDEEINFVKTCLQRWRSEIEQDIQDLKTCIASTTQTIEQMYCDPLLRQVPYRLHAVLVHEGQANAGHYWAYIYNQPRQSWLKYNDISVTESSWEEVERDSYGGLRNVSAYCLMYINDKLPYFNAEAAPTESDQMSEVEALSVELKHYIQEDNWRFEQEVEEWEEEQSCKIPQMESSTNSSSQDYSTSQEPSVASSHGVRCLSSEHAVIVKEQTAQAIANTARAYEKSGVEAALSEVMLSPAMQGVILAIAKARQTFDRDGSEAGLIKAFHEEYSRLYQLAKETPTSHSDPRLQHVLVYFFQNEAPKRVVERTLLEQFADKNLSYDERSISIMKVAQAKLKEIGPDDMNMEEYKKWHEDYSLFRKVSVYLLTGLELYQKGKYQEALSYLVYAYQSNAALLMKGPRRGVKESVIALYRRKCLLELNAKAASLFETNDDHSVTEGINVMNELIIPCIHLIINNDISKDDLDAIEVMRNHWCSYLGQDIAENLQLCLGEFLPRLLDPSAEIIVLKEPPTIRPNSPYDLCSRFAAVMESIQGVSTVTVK
# USP17 inh – blocks human USP17 ubiquitin-rhodamine cleavage | AID 1645855 | purified USP17, Ub-rhodamine cleavage fluorescence, 3 h | 6.5% of 47,000 active | inhibition, % at 50 µM
# USP30 inh – blocks human USP30 ubiquitin-rhodamine cleavage; Q70CQ3; purified USP30, Ub-rhodamine cleavage fluorescence; inhibition, % at 25 µM; 5.3% of 47,000 active; AID 1645860
# * marks the source's active call; other numbers are inactive results; i = inactive; . = not tested or not shown. Shown are actives, neighbours in structure and some others; about 11% of the full set was active somewhere. No stated cut-off is given here; in the data, active means inhibition above about 30%; inactive means the rest.
SMILES,USP28 inh,USP17 inh,USP30 inh
N#Cc1ccccc1Cn1c(=O)n(CCCCC(=O)NCCc2ccccc2)c(=O)c2ccccc21,23.6,78.1*,18.8
Cc1ccc(C(=O)N2CCc3cc(-c4csc(NC(=O)CN(C)C5CCCCC5)n4)ccc32)cc1,12.0,23.2,-15.2
CC(Oc1ccc(Cl)cc1)C(=O)Nc1ccc2c(c1)CCC2 (stereo not drawn),17.6,25.0,31.8*
O=C(NC1CCCc2ccccc21)c1noc2c1CCc1sccc1-2 (stereo not drawn),6.4,-0.4,-12.8
CCCc1nc(C2CN(C(=O)c3cc(C)oc3C)CCO2)n[nH]1 (stereo not drawn),-9.8,2.8,0.7
Cc1ccc(CNC(=O)CCCn2c(=O)c3ccccc3n(Cc3cccc(F)c3)c2=O)cc1,0.4,39.1*,-0.7
COc1ccc2c(c1)CCc1c(C(=O)NCc3cccnc3)noc1-2,18.2,47.0*,52.9*
CN1CCN(CCCNC(=O)c2cc3c(s2)-c2ccsc2CC3)CC1,6.8,-14.2,0.0
COc1ccc2[nH]c(=O)c(CN(CCN3CCCC3)C(=O)NC3CCCCC3)cc2c1,-36.8,-19.6,-95.2
CNC(=O)N1CCCN(C2CCN(Cc3ccccc3)C2=O)CC1 (stereo not drawn),6.3,-3.5,30.3*
N#Cc1cccc(NC(=O)COC(=O)c2ccccc2OCc2ccc(Cl)cc2)c1,8.4,-3.7,5.9
CCOc1ccc2c(c1)c(=O)c(C(=O)c1ccccc1)cn2CC(=O)Nc1ccccc1,-3.3,60.2*,-22.4
O=C(NCCN1CCCCC1)c1[nH]nc2c1COc1ccccc1-2,10.3,8.7,22.1
O=C(CSC1=NC2(CCCCC2)Nc2ccccc21)Nc1ccc(F)cc1,-12.5,-7.5,-42.6
O=C(Cn1c(=O)[nH]c2ccccc2c1=O)NC1CC1,6.8,0.2,6.7
O=S(=O)(c1cccc(F)c1)N1CCC(O)(CN2CCOCC2)C1 (stereo not drawn),6.1,7.7,2.5
CC(C)[C@H](NC(=O)[C@H](Cc1ccccc1)n1c(=O)[nH]c2ccccc2c1=O)C(=O)NCC1CCC(C(=O)O)CC1 (stereo partly drawn),-9.4,-10.5,-0.6
N#Cc1ccccc1OCc1csc(-c2ccccc2)n1,65.5*,-10.4,10.4
Cc1ccoc1C(=O)N1C[C@H](OCC2CCOCC2)[C@H]2OCCC[C@H]21,-0.9,-11.6,-10.5
O=C(c1cccnn1)N1CCC[C@@]2(C[C@@H](Oc3cccc(F)c3)CO2)C1,-3.6,-0.5,-14.9
COc1ccccc1CNC(=O)c1ccccc1OCc1ccccc1Cl,28.8,23.7,32.2*
CC(C)c1cc(C(=O)N2C[C@@H]3OCC(=O)N(CCc4ccccc4)[C@H]3C2)n(C)n1,-2.3,-2.8,2.3
Cc1noc(C)c1CC(=O)N1C[C@H]2CC[C@@H](N(C)c3cnccn3)[C@H]2C1,-0.6,-4.3,-7.4
CCN(CC)C(=O)Cn1c(C2CC(=O)N(Cc3ccc(F)cc3)C2)nc2ccccc21 (stereo not drawn),3.6,-2.8,9.8
CCCCc1nc(SCC(=O)N2CCc3ccccc32)c2c(=O)n(C)c(=O)n(C)c2n1,1.4,-1.7,-54.3
SMILES,USP28 inh,USP17 inh,USP30 inh
O=C(NCc1ccc(Cl)cc1)c1noc2c1CCc1sccc1-2,-4.7,29.8,-24.9
Cc1ccccc1OCc1nc2c3c(C)c(C)oc3ncn2n1,8.9,3.1,-33.6
CCOc1ccccc1CNC(=O)CCCN1C(=O)C(c2ccccc2)Oc2cccnc21 (stereo not drawn),-4.0,10.2,-6.5
CN1[C@@H](CCC(=O)N2CCN(c3ccccn3)CC2)CNC(=O)[C@@H]2[C@H]1CCN2CC(C)(C)C,-4.9,-4.8,-13.0
CCc1nc(-c2ccnc(N3CCOCC3)c2)no1,0.3,2.6,5.7
O=C(CCc1nnc2n(CCc3ccccc3)c(=O)c3ccccc3n12)N1CCN(C(=O)c2ccco2)CC1,-7.7,0.9,-11.7
Cn1cc(-c2noc(-c3ccccc3C(F)(F)F)n2)ccc1=O,17.7,5.7,17.2
CCOc1ccc(N2Cc3ccc(OC)c(OC)c3C2=O)cc1,2.3,38.3*,22.1
Cc1ccc2c(c1)c(=O)c(C(=O)c1ccccc1)cn2CC(=O)Nc1ccccc1,-29.5,59.2*,-44.2
O=C(Cc1cccc(F)c1)NCc1cnc(C2CCCCO2)nc1 (stereo not drawn),0.0,9.1,5.9
Cc1c(C)n(-c2ccccc2)c2ncn(CC(=O)N(C)Cc3ccccc3)c(=O)c12,-3.4,53.2*,-2.4
COc1cccc(NC(=O)c2cncc(NS(=O)(=O)c3ccccc3)c2)c1,-2.6,-1.7,-3.9
CC1=C(c2ccc(C)c(C)c2)S(=O)(=O)NC1=NCC(=O)NCCCc1ccccc1,3.6,50.5*,29.7
CN(C)C(CNC(=O)c1ccc2ccccc2n1)c1ccccc1 (stereo not drawn),-6.0,-0.5,-6.8
O=C1Nc2ccc(S(=O)(=O)NCCCCCCNS(=O)(=O)c3ccc4c5c(cccc35)C(=O)N4)c3cccc1c23,37.9*,16.9,-293.1
O=C(NCc1ccncc1)C1CCN(c2cnc(N3CCCCCC3)nc2)CC1,11.1,-17.4,-67.0
Cc1ccc(NC(=O)c2cc(-c3cccnc3)n[nH]2)cc1F,34.4*,39.9*,48.6*
COc1ccc(Cn2c(=O)[nH]c3cc(C(=O)N4CCC(Cc5ccccc5)CC4)ccc3c2=O)cc1,17.4,6.9,37.3*
CCc1c(OC)cc2c(c1O)C(=O)CCC2O (stereo not drawn),-11.7,-18.6,-0.9
CC(=O)N1CCc2c(sc(NC(=O)CSc3ccc(F)cc3)c2C(N)=O)C1,-0.6,-11.1,-4.3
O=S(Cc1cc(N2CCCC2)nc(-c2ccccn2)n1)c1ccc(Cl)cc1 (stereo not drawn),23.4,-29.1,-3.5
COc1cccc(C2c3[nH]c4ccccc4c3C[C@@H]3C(=O)N(C4CCCC4)CC(=O)N23)c1 (stereo partly drawn),-31.8,-50.0,-111.4
C=C(C)CSc1nc(Cc2ccccc2)nc2sc3c(c12)CC(C)(C)OC3,33.3*,7.7,10.7
CCc1cc2c(=O)n(Cc3ccco3)c(SCC(=O)Nc3ccccc3O)nc2s1,13.3,.,43.7*
CC1=C2C[C@@H]3C(CNCc4ccc(F)cc4)C(=O)O[C@@H]3C[C@@]2(C)CCC1 (stereo partly drawn),4.8,-9.9,6.9
SMILES,USP28 inh,USP17 inh,USP30 inh
Cn1c(CN2CCOCC2)nnc1SCc1ccccc1Cl,-33.7,.,2.4
Cc1cc(NCCC(=O)Nc2ccc(F)cc2)n2nc(-c3cccnc3)nc2n1,8.3,-3.0,-1.0
Cc1cc2n(n1)CCC(=O)N2C(C)C(=O)NCc1ccccc1 (stereo not drawn),12.2,17.2,24.8
CCOC(=O)c1ccc2[nH]cc(C(C)=O)c(=O)c2c1,.,-12.6,.
CC(C)CC(=O)N1CCC2(CC1)[C@@H]1CN(CC(C)C)C[C@@H]1C(=O)N2C,.,-22.3,.
COc1ccccc1NC(=O)c1cc2c(C)nn(Cc3ccccc3)c2s1,20.4,69.9*,0.2
CC(=O)Nc1cccc(NC(=O)COc2cccc3ccc(N4CCCC4)nc23)c1,14.8,53.4*,14.9
COc1c(-c2ccccc2)c2ccccc2[nH]c1=O,-0.4,1.4,6.0
O=C(CSc1nnc2n(-c3ccccc3)c(=O)c3ccccc3n12)c1ccc(F)cc1,-4.0,3.4,2.9
